A short description of assay [1]: qHTS assay to test for compound auto fluorescence at 535 nm (green) in HEK293 cells (AID 720680).
Assay [2] in a line: qHTS assay to test for compound auto fluorescence at 460 nm (blue) in HEK293 cell free culture (AID 720681). A digest of the protocol:
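Blue fluorescence (Ex 405/Em 460 nm, triamterene-equivalent) was read immediately after pin transfer of compound or DMSO into medium (DMEM, 10% FBS) without cells.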
(In general: qHTS replaces the single test concentration by a dilution series.)

A short description of assay [3]: qHTS assay to test for compound auto fluorescence at 535 nm (green) in HEK293 cell free culture (AID 720682). A digest of the protocol: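 Green-channel intensity (Ex/Em 485/535 nm) was recorded from compound-treated wells containing only DMEM with 10% FBS. Fluorescein provided the equivalency standard.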
A short description of assay [4]: qHTS assay to test for compound auto fluorescence at 590 nm (red) in HEK293 cell free culture (AID 720683). A digest of the protocol:
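Red-channel autofluorescence of compounds in culture medium (DMEM, 10% FBS), no cells, measured at 540/590 nm. Rose Bengal sodium is the reference fluorophore for equivalence.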

Assay [5] is described as follows: qHTS assay to test for compound auto fluorescence at 590 nm (red) in HepG2 cell free culture (AID 720684). A digest of the protocol: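 No cells present: MEM + 10% FBS only. Compound pinned in, red label read (540/590 nm). Activity = fluorescence equivalent to Rose Bengal sodium.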
Assay [6] can be described thus: qHTS assay to test for compound auto fluorescence at 460 nm (blue) in HepG2 cell free culture (AID 720685). A digest of the protocol:
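Cell-free plates of MEM plus 10% FBS received 23 nL compound or DMSO vehicle; blue-channel (405/460 nm) intensity scored against triamterene as reference fluorophore.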

The nature of assay [7]: qHTS assay to test for compound auto fluorescence at 535 nm (green) in HepG2 cell free culture (AID 720686).
Assay [8] in a line: qHTS assay to test for compound auto fluorescence at 460 nm (blue) in HepG2 cells (AID 720687). A digest of the protocol: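 Blue-channel autofluorescence (Ex/Em 405/460 nm, triamterene-equivalent) was measured after 1 hr compound exposure at 37 C, 5% CO2. Cells were HepG2, plated overnight at 37 C in MEM plus 10% FBS.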
Assay [9] concerns the target Glucocorticoid receptor (Homo sapiens) (UniProt P04150). The assay can be described thus: qHTS assay to identify small molecule agonists of the glucocorticoid receptor (GR) signaling pathway (AID 720691; active = well fitted activation curve with a large enough effect in the signal ratio in the repeat runs, not every such curve was filed as active; the % refers to the signal ratio). The conditions noted are these: GR-bla HeLa, beta-lactamase reporter ratio, 18 h; activation: at 62.4 µM (top of the series). A digest of the protocol:
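Compounds in DMSO, alongside positive controls, were added to GR-bla HeLa reporter cells and incubated 18 h at 37 C; GRE-driven beta-lactamase was detected by fluorescence after 2 h with FRET substrate at room temperature.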

Assay [10] shares this target. Briefly: qHTS assay to identify small molecule antagonists of the glucocorticoid receptor (GR) signaling pathway (AID 720692; active = well fitted inhibition curve with a large enough effect in the signal ratio in the repeat runs, not every such curve was filed as active; the % refers to the signal ratio; also: potency is read from the fitted curve at half-maximal effect). The method in brief:
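In a 1536-well cell format, compounds were added 4 h after seeding GR-bla HeLa cells, together with dexamethasone at 5 nM final; reporter activity was measured by FRET-substrate fluorescence following 18 h at 37 C.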

Assay [11] in a line: qHTS assay to identify small molecule antagonists of the glucocorticoid receptor (GR) signaling pathway - cell viability counter screen (AID 720693). Also: nearly all actives have a fitted effect of over 55% in size.
A short description of assay [12]: qHTS assay for identifying genotoxic compounds that show differential cytotoxicity against isogenic chicken DT40 cell lines with known DNA damage response pathways - wild type cell line (AID 743012). Also: nearly all actives have a fitted effect of over 60% in size. Also: potency is read from the fitted curve at half-maximal effect. The method in brief:
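Viability of DNA repair-proficient chicken DT40 cells was assessed by CellTiter-Glo luminescence following 40 h compound exposure at 37 C/5% CO2.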

Assay [13] is described as follows: qHTS assay for identifying genotoxic compounds that show differential cytotoxicity against isogenic chicken DT40 cell lines with known DNA damage response pathways - Rev3 mutant cell line (AID 743014). Also: nearly all actives have a fitted effect of over 55% in size. Also: potency is read from the fitted curve at half-maximal effect.
Assay [14] can be described thus: qHTS assay for identifying genotoxic compounds that show differential cytotoxicity against isogenic chicken DT40 cell lines with known DNA damage response pathways - Rad54/Ku70 mutant cell line (AID 743015). Also: nearly all actives have a fitted effect of over 60% in size. Also: potency is read from the fitted curve at half-maximal effect.
Assay [15] can be described thus: qHTS assay to identify small molecule antagonists of the androgen receptor (AR) signaling pathway - cell viability counter screen (AID 743033; also: nearly all actives have a fitted effect of over 45% in size; also: potency is read from the fitted curve at half-maximal effect).
Assay [16] in a line: qHTS assay to identify small molecule antagonists of the androgen receptor (AR) signaling pathway using the MDA cell line - cell viability counter screen (AID 743041; also: nearly all actives have a fitted effect of over 45% in size). A digest of the protocol: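 Using the breast carcinoma line MDA-kb2 AR-luc, test chemicals were co-incubated with R1881 for 16 h; CellTiter-Fluor reagent, added at 15.5 h, provided a fluorescence measure of live cells.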

Assay [17] has as its target Androgen receptor (Homo sapiens) (UniProt P10275). Briefly: qHTS assay to identify small molecule antagonists of the androgen receptor (AR) signaling pathway (AID 743035; active = well fitted inhibition curve with a large enough effect in the signal ratio in the repeat runs, not every such curve was filed as active; the % refers to the signal ratio). The method in brief: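 Reporter HEK293 cells were exposed to compounds and R1881 overnight (16 h, 37C); beta-lactamase activity was then quantified by FRET fluorescence.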
Assay [18] has the same target. The assay can be described thus: qHTS assay to identify small molecule agonists of the androgen receptor (AR) signaling pathway (AID 743036; active = well fitted activation curve with a large enough effect in the signal ratio in the repeat runs, with a control signal flat, not every such curve was filed as active; the % refers to the signal ratio). The method in brief:
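Cell-based FRET reporter assay: HEK293 line with a UAS-beta-lactamase construct, compounds added in DMSO, 16 h exposure at 37C, then 2 h substrate step at room temperature and fluorescence intensity read.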

Assay [19] has the same target. Briefly: qHTS assay to identify small molecule agonists of the androgen receptor (AR) signaling pathway using the MDA cell line (AID 743040; also: nearly all actives have a fitted effect of over 20% in size). The method in brief: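 Stable MMTV-luciferase reporter in MDA-kb2 cells; note the promoter carries GR as well as AR response elements. 16 h compound treatment, 37C, 0% CO2; ONE-Glo luminescence endpoint.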
For assay [20] the target is unchanged. Briefly: qHTS assay to identify small molecule antagonists of the androgen receptor (AR) signaling pathway using the MDA cell line (AID 743042; also: nearly all actives have a fitted effect of over 55% in size; also: potency is read from the fitted curve at half-maximal effect). The method in brief:
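Antagonist mode: compounds plus R1881 agonist added to MDA-kb2 AR-luc cells, incubated 16 h at 37C. Luciferase reporter luminescence quantified, with multiplexed CellTiter-Fluor readout for cell viability.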

Values joined by “and” are separate entries in the source; they are usually repeats but may differ in a detail not shown here. Equal entries are not always repeated. Records with an inconclusive call do not appear. Active and inactive are the calls of the source. Unless noted, calls follow the shape of the dose curve; as a rule, active = well fitted curve in the direction sought with a large enough effect in the repeat runs; inconclusive = weak or mixed curves; inactive = no such curve, though single readings can be large; an effect the other way counts as inactive or inconclusive.

Sequence of Androgen receptor (Homo sapiens) (P10275 whole entry, looked up): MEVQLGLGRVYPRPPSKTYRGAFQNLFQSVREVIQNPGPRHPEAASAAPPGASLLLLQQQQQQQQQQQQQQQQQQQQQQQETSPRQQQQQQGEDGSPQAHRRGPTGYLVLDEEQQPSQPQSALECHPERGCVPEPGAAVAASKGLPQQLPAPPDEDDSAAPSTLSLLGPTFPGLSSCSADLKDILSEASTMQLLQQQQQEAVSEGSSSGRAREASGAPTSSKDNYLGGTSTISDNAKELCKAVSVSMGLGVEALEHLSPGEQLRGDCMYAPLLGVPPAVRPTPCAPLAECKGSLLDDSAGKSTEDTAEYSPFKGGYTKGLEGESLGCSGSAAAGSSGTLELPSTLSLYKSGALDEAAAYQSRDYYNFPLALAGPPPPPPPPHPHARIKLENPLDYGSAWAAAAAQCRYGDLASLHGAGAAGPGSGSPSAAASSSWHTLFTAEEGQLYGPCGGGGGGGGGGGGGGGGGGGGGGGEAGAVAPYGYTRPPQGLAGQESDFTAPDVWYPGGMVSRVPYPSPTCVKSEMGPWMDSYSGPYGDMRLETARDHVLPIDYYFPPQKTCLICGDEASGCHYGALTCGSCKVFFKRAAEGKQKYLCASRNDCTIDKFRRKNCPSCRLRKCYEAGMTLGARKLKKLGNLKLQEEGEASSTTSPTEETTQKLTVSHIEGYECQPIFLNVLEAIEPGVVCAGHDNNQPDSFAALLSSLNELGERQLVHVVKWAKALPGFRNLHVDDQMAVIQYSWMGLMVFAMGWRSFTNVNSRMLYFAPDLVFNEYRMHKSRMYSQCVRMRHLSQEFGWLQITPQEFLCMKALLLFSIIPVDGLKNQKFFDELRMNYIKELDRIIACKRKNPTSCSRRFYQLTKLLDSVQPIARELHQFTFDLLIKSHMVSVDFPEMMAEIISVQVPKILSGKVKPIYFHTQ
Sequence of Glucocorticoid receptor (Homo sapiens) (P04150 whole entry, looked up): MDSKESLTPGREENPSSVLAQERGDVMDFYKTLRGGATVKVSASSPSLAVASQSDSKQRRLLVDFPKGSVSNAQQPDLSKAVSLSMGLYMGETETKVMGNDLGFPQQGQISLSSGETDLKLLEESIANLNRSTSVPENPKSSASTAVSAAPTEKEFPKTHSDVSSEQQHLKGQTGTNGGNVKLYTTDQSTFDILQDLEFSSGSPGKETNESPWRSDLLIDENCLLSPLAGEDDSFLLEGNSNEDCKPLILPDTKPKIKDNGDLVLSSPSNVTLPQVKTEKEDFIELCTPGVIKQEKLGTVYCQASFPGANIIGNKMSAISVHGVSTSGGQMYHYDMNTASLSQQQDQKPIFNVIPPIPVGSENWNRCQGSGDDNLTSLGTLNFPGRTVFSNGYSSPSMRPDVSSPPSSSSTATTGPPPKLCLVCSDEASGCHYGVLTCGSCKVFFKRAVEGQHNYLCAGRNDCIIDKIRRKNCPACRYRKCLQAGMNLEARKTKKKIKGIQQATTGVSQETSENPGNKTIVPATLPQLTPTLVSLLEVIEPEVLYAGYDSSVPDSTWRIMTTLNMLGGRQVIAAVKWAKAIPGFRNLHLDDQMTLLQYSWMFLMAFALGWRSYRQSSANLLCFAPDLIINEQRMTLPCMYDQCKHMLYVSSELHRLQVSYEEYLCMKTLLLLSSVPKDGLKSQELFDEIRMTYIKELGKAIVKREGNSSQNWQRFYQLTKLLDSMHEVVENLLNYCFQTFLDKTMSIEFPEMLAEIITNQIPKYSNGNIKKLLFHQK

As for `O=P(Cl)(Cl)Cl`, the outcome in [1], in [3], in [4] and in assay [5] was inactive. In addition, the Potency entry in [2], in assay [6], in [7], in assay [8], in assay [9] and in assay [10] was “inactive” each time. Further, the Potency entry in assay [11], in assay [12], in assay [13], in assay [14], in assay [15] and in assay [16] was “inactive” in each case.
Turning to `CNC(=O)/C=C(\C)OP(=O)(OC)OC`, the result in assay [1], in assay [3], in [4] and in assay [5] was inactive. In addition, the Potency entry in [2], in [6], in assay [7], in [8], in assay [9] and in assay [10] was “inactive” each time. Moreover, the Potency result in [11], in assay [12], in [13], in [14], in assay [15] and in [16] was “inactive” each time.
Regarding `CCOP(=S)(OCC)Oc1cc(C)nc(N(CC)CC)n1`, the outcome in assay [1], in [3], in assay [4], in assay [5], in assay [18] and in assay [19] was inactive. The Potency entry in [2], in [6], in [7], in assay [8], in [9] and in [11] was “inactive” throughout. The Potency entry in [17], in [16] and in assay [20] was “inactive” throughout. The Potency in [12], in assay [13] and in assay [14] was 27.3 µM (active) throughout.
Take `O=C1C(Cl)=C(Cl)C(=O)C(Cl)=C1Cl`: the outcome in assay [1], in [3], in assay [4], in assay [5] and in [19] was inactive. Besides, the Potency entry in [2], in [6], in assay [7], in [8] and in assay [9] was “inactive” throughout. Further, the Potency in [10] was 30.9 µM (active); in assay [12] it was 13.6 µM (active) and 9.69 µM (active); in [14], 17.2 µM (active) and 8.63 µM (active); in assay [15], 17.3 µM (active) and 21.9 µM (active); in assay [20], 34.2 µM (active) and 30.6 µM (active).
As for `CC(Cc1ccc(OCC(=O)O)cc1)NCC(O)c1csc(C(F)(F)F)n1` (stereo not drawn), the result in assay [1], in assay [3], in assay [4] and in assay [5] was inactive. For the same compound, the Potency result in assay [2], in [6], in assay [7], in assay [8], in [9] and in [10] was “inactive” each time. The Potency result in assay [11], in assay [12], in assay [13], in assay [14], in assay [15] and in [16] was “inactive” in each case.
`CC1(C)[C@H](/C=C2\CCSC2=O)[C@@H]1C(=O)OCc1coc(Cc2ccccc2)c1`: the outcome in [1], in assay [3], in [4] and in assay [5] was inactive. Further, the Potency entry in [2], in assay [6], in [7], in assay [8], in assay [9] and in assay [11] was “inactive” each time. For the same compound, the Potency entry in assay [15] and in [16] was “inactive” each time. Besides, the Potency is 6.86 µM (active) in [12], 5.45 µM (active) in assay [13] and 10.9 µM (active) in assay [14].
On to `COc1cnc(OC)n2nc(NS(=O)(=O)c3c(OCC(F)F)cccc3C(F)(F)F)nc12`, for which the compound was classed as inactive in assay [1], in assay [3], in assay [4] and in [5]. Besides, the Potency result in [2], in assay [6], in [7], in assay [8], in assay [9] and in assay [10] was “inactive” each time. Besides, the Potency result in assay [12], in [13], in assay [14], in [15] and in assay [16] was “inactive” each time.
Consider `COP(=S)(OC)Oc1nc(Cl)c(Cl)cc1Cl`, for which the call in assay [1], in assay [3], in [4] and in assay [5] was inactive. For the same compound, the Potency result in assay [2], in assay [6], in assay [7], in assay [8], in [9] and in [10] was “inactive” in each case. Moreover, the Potency result in assay [11], in assay [15] and in assay [16] was “inactive” each time. Also, in assay [13], the Potency was 61.1 µM (active).
On to `Clc1cc(Cl)c(-c2cc(Cl)c(Cl)cc2Cl)cc1Cl`, for which the result in assay [1], in assay [3], in [4] and in [5] was inactive. For the same compound, the Potency entry in assay [2], in assay [6], in [7], in [8], in [9] and in assay [10] was “inactive” each time. In addition, the Potency entry in [11], in assay [12], in [13], in assay [14], in assay [15] and in [16] was “inactive” throughout.
Turning to `O=C(O)CCCCCCNC1c2ccccc2CCc2ccccc21`, the call in [1], in [3], in [4] and in [5] was inactive. Besides, the Potency result in assay [2], in assay [6], in [7], in assay [8], in assay [9] and in assay [10] was “inactive” throughout. Moreover, the Potency result in [12], in [14], in assay [15] and in [16] was “inactive” each time.
Take `Oc1cccc(Cl)c1Cl`: the compound was called inactive in assay [1], in assay [3], in assay [4] and in assay [5]. The Potency result in assay [2], in assay [6], in assay [7], in assay [8], in [9] and in [10] was “inactive” each time. Moreover, the Potency result in [11], in assay [12], in assay [14], in assay [15] and in [16] was “inactive” in each case.
As for `Nc1ccc(N=Nc2ccccc2)cc1`, the outcome in [1], in [3], in [4] and in assay [5] was inactive. Besides, the Potency result in assay [2], in [6], in [7], in assay [8] and in assay [9] was “inactive” throughout. For the same compound, the Potency in [10] is 54.9 µM (active); in [12], 61.1 µM (active); in assay [13] it was 61.1 µM (active); in assay [14], 56.1 µM (active).
Consider `C#CCO`, for which the compound was classed as inactive in [1], in assay [3], in assay [4] and in assay [5]. Moreover, the Potency entry in [2], in [6], in assay [7], in assay [8], in assay [9] and in [10] was “inactive” in each case. The Potency entry in [12], in assay [13], in [14], in assay [15] and in [16] was “inactive” in each case.
In the case of `N#CSCc1ccccc1`, the compound was called inactive in [1], in assay [3], in [4] and in assay [5]. For the same compound, the Potency entry in assay [2], in [6], in assay [7], in assay [8], in assay [9] and in assay [11] was “inactive” in each case. Further, the Potency entry in assay [12], in assay [13], in [14], in assay [15] and in assay [16] was “inactive” throughout.

(Values after PubChem BioAssay (Tox21).)
